Values joined by “and” are separate entries in the source; they are usually repeats but may differ in a detail not shown here. Equal values may be shown once. Active and inactive are the calls of the source. The calls were made as follows: active = hit-call score of the fitted dose curve at least 0.9, where 1 is the maximum; inactive = score below 0.9.

The values below come from PubChem BioAssay (EPA / NIEHS).

Read-out in experiment [1]: Thrombomodulin, THBD (gene 7056)
The experiment in a line: BSK_CASM3C_Thrombomodulin: BioMAP Diversity Plus: CASM3C Assay for Thrombomodulin Biomarker Activity (AID 2283051).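 Also: thrombomodulin protein level measured by ELISA 24 h after dosing.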 As to conditions: primary human coronary artery smooth muscle cells; actives raise or lower the signal.

Read-out in experiment [2]: Tissue Factor, F3 (gene 2152)
The experiment in a line: BSK_CASM3C_TissueFactor: BioMAP Diversity Plus: CASM3C Assay for Tissue Factor Biomarker Activity (AID 2283052).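 Also: cell surface tissue factor protein level read by ELISA.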 As to conditions: primary human coronary artery smooth muscle cells; actives raise or lower the signal.

Read-out in experiment [3]: Interferon-gamma inducible Protein 10 (IP10), CXCL10 (gene 3627)
The experiment in a line: BSK_hDFCGF_IP10: BioMAP Diversity Plus: hDFCGF Assay for Interferon-gamma inducible Protein 10 (IP10) Biomarker Activity (AID 2283053). As to conditions: primary human foreskin fibroblasts; actives raise or lower the signal. The essentials: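 Primary human foreskin fibroblasts exposed to chemicals for 24 h. IP-10 measured by ELISA; changes fitted bidirectionally against DMSO baseline.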

Read-out in experiment [4]: Urokinase-type plasminogen activator receptor (uPAR), PLAUR (gene 5329)
The experiment in a line: BSK_CASM3C_uPAR: BioMAP Diversity Plus: CASM3C Assay for Urokinase-type plasminogen activator receptor (uPAR) Biomarker Activity (AID 2283054).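 Also: cell-surface uPAR protein level quantified by ELISA.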 As to conditions: primary human coronary artery smooth muscle cells; actives raise or lower the signal.

Read-out in experiment [5]: Vascular cell adhesion molecule 1 (VCAM1), VCAM1 (gene 7412)
Kind of experiment: BSK_CASM3C_VCAM1: BioMAP Diversity Plus: CASM3C Assay for Vascular cell adhesion molecule 1 (VCAM1) Biomarker Activity (AID 2283055).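 Also: VCAM-1 protein level quantified by ELISA on the cells.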 As to conditions: primary human coronary artery smooth muscle cells; actives raise or lower the signal.

Read-out in experiment [6]: Collagen III, COL3A1 (gene 1281)
The experiment in a line: BSK_hDFCGF_CollagenIII: BioMAP Diversity Plus: hDFCGF Assay for Collagen III Biomarker Activity (AID 2283056). As to conditions: primary human foreskin fibroblasts; actives raise or lower the signal. The essentials:
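ELISA readout of Collagen III in human dermal (foreskin) fibroblasts, taken 24 h post-treatment. Gain or loss relative to DMSO vehicle fitted in both directions.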

Read-out in experiment [7]: Epidermal growth factor receptor (EGFR), EGFR (gene 1956)
The experiment in a line: BSK_hDFCGF_EGFR: BioMAP Diversity Plus: hDFCGF Assay for Epidermal growth factor receptor (EGFR) Biomarker Activity (AID 2283057). As to conditions: primary human foreskin fibroblasts; actives raise or lower the signal. In short, it runs like this: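 Primary human foreskin fibroblasts (hDFCGF system), sampled 24 h after dosing; EGFR quantified by ELISA. Bidirectional fit relative to DMSO baseline; SRB total-protein staining in parallel cultures for cytotoxicity.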

Read-out in experiment [8]: Interleukin-8 (IL8), CXCL8 (gene 3576)
The experiment in a line: BSK_hDFCGF_IL8: BioMAP Diversity Plus: hDFCGF Assay for Interleukin-8 (IL8) Biomarker Activity (AID 2283058). As to conditions: primary human foreskin fibroblasts; actives raise or lower the signal. The essentials:
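IL-8 levels read by ELISA at 24 hours after dosing human skin fibroblast cultures. Parallel SRB staining assessed overt cytotoxicity, and gain or loss of signal was fitted against DMSO control.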

Read-out in experiment [9]: Macrophage colony-stimulating factor (MCSF), CSF1 (gene 1435)
Kind of experiment: BSK_hDFCGF_MCSF: BioMAP Diversity Plus: hDFCGF Assay for Macrophage colony-stimulating factor (MCSF) Biomarker Activity (AID 2283060). As to conditions: primary human foreskin fibroblasts; actives raise or lower the signal. The essentials:
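M-CSF levels read by ELISA at 24 h post-dosing in human skin fibroblasts. Parallel cultures stained with SRB assessed cytotoxicity at the same time point; response fitted in both directions against the DMSO baseline.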

Read-out in experiment [10]: Monokine induced gamma interferon (MIG), CXCL9 (gene 4283)
The experiment in a line: BSK_hDFCGF_MIG: BioMAP Diversity Plus: hDFCGF Assay for Monokine induced gamma interferon (MIG) Biomarker Activity (AID 2283063). As to conditions: primary human foreskin fibroblasts; actives raise or lower the signal. In short, it runs like this:
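Human primary foreskin fibroblasts in the hDFCGF system, exposed to test chemical for 24 h; MIG measured by ELISA. Bidirectional curve fitting against DMSO negative control as activity baseline.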

Read-out in experiment [11]: Matrix Metallopeptidase 1 (MMP1), MMP1 (gene 4312)
The experiment in a line: BSK_hDFCGF_MMP1: BioMAP Diversity Plus: hDFCGF Assay for Matrix Metallopeptidase 1 (MMP1) Biomarker Activity (AID 2283064). As to conditions: primary human foreskin fibroblasts; actives raise or lower the signal. The essentials:
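Primary human foreskin fibroblasts exposed to chemicals for 24 h; MMP1 measured by ELISA. Cytotoxicity tracked by SRB staining in parallel cultures; bidirectional fit relative to DMSO.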

Read-out in experiment [12]: Vascular cell adhesion molecule 1 (VCAM1), VCAM1 (gene 7412)
Kind of experiment: BSK_hDFCGF_VCAM1: BioMAP Diversity Plus: hDFCGF Assay for Vascular cell adhesion molecule 1 (VCAM1) Biomarker Activity (AID 2283065).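 As to AC50: VCAM-1 protein level quantified by ELISA after 24 h chemical exposure.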 As to conditions: primary human foreskin fibroblasts; actives raise or lower the signal. In short, it runs like this: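 ELISA readout of VCAM-1 on human dermal fibroblast primary cultures, 24 h after chemical exposure. Gain or loss of signal fitted in both directions against DMSO baseline.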

Read-out in experiment [13]: Plasminogen activator inhibitor-1 (PAI1), SERPINE1 (gene 5054)
Kind of experiment: BSK_hDFCGF_PAI1: BioMAP Diversity Plus: hDFCGF Assay for Plasminogen activator inhibitor-1 (PAI1) Biomarker Activity (AID 2283066). As to conditions: primary human foreskin fibroblasts; actives raise or lower the signal. The essentials:
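Human foreskin fibroblast primary cells, 24 h chemical exposure; PAI-1 measured by ELISA. Bidirectional fitting relative to DMSO; parallel cultures stained with SRB for total protein to flag overt cytotoxicity.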

Read-out in experiment [14]: Intercellular Adhesion Molecule 1 (ICAM1), ICAM1 (gene 3383)
Kind of experiment: BSK_KF3CT_ICAM1: BioMAP Diversity Plus: KF3CT Assay for Intercellular Adhesion Molecule 1 (ICAM1) Biomarker Activity (AID 2283067). As to conditions: primary human keratinocytes with fibroblasts; actives raise or lower the signal. The essentials: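 Cell-surface ICAM-1 was measured by ELISA 24 h after dosing primary human skin keratinocytes co-cultured with fibroblasts. Parallel SRB staining tracked overt cytotoxicity. Gain or loss of signal was fitted relative to DMSO.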

Read-out in experiment [15]: Interferon-gamma inducible Protein 10 (IP10), CXCL10 (gene 3627)
The experiment in a line: BSK_KF3CT_IP10: BioMAP Diversity Plus: KF3CT Assay for Interferon-gamma inducible Protein 10 (IP10) Biomarker Activity (AID 2283068). As to conditions: primary human keratinocytes with fibroblasts; actives raise or lower the signal. In short, it runs like this:
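KF3CT co-culture (keratinocytes + foreskin fibroblasts), 24 h compound, IP-10 by ELISA; bidirectional fit vs DMSO baseline.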

Experiment [16] is described as follows: BSK_KF3CT_SRB: Viability Assessment in the BioMAP Diversity Plus: KF3CT Assay (AID 2283069).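 Also: total protein by sulforhodamine B staining as a cytotoxicity measure; read 24 h after compound addition.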 As to conditions: primary human keratinocytes with fibroblasts. The essentials: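 Human keratinocyte and foreskin fibroblast co-culture exposed to chemical for 24 h. Total protein measured in parallel cultures by 0.1% sulforhodamine B staining after 10% TCA fixation, read at 560 nm; bidirectional fit relative to DMSO.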

Read-out in experiment [17]: Interleukin-1 alpha (IL1a), IL1A (gene 3552)
Kind of experiment: BSK_KF3CT_IL1a: BioMAP Diversity Plus: KF3CT Assay for Interleukin-1 alpha (IL1a) Biomarker Activity (AID 2283070). As to conditions: primary human keratinocytes with fibroblasts; actives raise or lower the signal. In short, it runs like this:
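Primary human keratinocyte plus foreskin fibroblast co-culture, dosed and measured at 24 h in 96-well plates. IL-1a level quantified by ELISA; bidirectional fit relative to DMSO.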

Read-out in experiment [18]: TIMP metallopeptidase inhibitor 1 (TIMP1), TIMP1 (gene 7076)
The experiment in a line: BSK_hDFCGF_TIMP1: BioMAP Diversity Plus: hDFCGF Assay for TIMP metallopeptidase inhibitor 1 (TIMP1) Biomarker Activity (AID 2283062). As to conditions: primary human foreskin fibroblasts; actives raise or lower the signal. The essentials: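 TIMP-1 measured by ELISA 24 h after chemical dosing of primary human skin fibroblasts, with gain or loss fitted relative to DMSO. Parallel SRB staining (560 nm) monitored overt cytotoxicity.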

Experiment [19] is described as follows: BSK_hDFCGF_SRB: Viability Assessment in the BioMAP Diversity Plus: hDFCGF Assay (AID 2283061).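 Also: cells exposed to compound for 24 h before the read.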 As to conditions: primary human foreskin fibroblasts. The essentials:
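Viability was read as total protein: after 10% TCA fixation, wells were stained with 0.1% sulforhodamine B and read at 560 nm. Primary human foreskin fibroblasts were dosed for 24 h, with bidirectional fitting versus DMSO.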

As to `O=C(O)C=CC(F)(C(F)(F)F)C(F)(F)F`, the outcome in [1], in [2], in experiment [3], in experiment [4], in experiment [5] and in experiment [6] was inactive. Besides, the outcome in [7], in experiment [8], in experiment [9], in experiment [10], in [11] and in experiment [12] was inactive. Also, the result in experiment [13], in experiment [14], in experiment [15], in experiment [16] and in [17] was inactive.
As to `O=[N+]([O-])c1ccccc1`, the result in [1], in experiment [2], in [3], in experiment [4], in experiment [5] and in [6] was inactive. Further, the outcome in experiment [7], in experiment [8], in experiment [9], in [10], in experiment [11] and in experiment [12] was inactive. Further, the result in experiment [13], in [14], in experiment [15], in experiment [16] and in experiment [17] was inactive.
`ClC(Cl)=C(c1ccc(Cl)cc1)c1ccccc1Cl`: the outcome in experiment [1] was inactive. Also, the AC50 – broadly, the concentration at which the activity in the assay is half-maximal – in [2] was 24 µM (active); in experiment [3] it was 3.72 µM (active); in experiment [4] it was 32.6 µM (active); in experiment [5] it was 20 µM (active); in experiment [6] it was 2.45 µM (active); in [7], 4.82 µM (active). The AC50 in experiment [8] is 4.15 µM (active); in experiment [9], 2.86 µM (active); in [10], 4.45 µM (active); in experiment [11], 3.83 µM (active); in experiment [12], 2.68 µM (active); in experiment [13], 4.24 µM (active). Also, the AC50 in experiment [14] is 5.72 µM (active); in experiment [15] it was 3.5 µM (active); in [16] it was 6.86 µM (active); in [17] it was 7 µM (active).
With `Cc1ccc2c(c1N)C(=O)c1ccccc1C2=O`, the result in [1], in experiment [2], in [3], in experiment [5], in experiment [7] and in [8] was inactive. Also, the outcome in [9], in experiment [18], in [10], in [11], in experiment [12] and in [13] was inactive. Besides, the outcome in experiment [14], in [15], in [16] and in [17] was inactive. For the same compound, the AC50 in experiment [4] and in experiment [6] was 20 µM (active) in each case.
`CCC(C)(C)c1ccc(O)cc1`: the outcome in [1], in experiment [2], in experiment [3], in experiment [4], in [5] and in experiment [6] was inactive. The result in experiment [7], in [8], in [9], in [19], in experiment [10] and in experiment [11] was inactive. For the same compound, the result in [12], in experiment [13], in [14], in experiment [15], in experiment [16] and in experiment [17] was inactive.
Take `COP(=O)(CCC(=O)NCO)OC`: the outcome in [1], in experiment [2], in experiment [3], in [4], in experiment [5] and in experiment [6] was inactive. Besides, the result in experiment [7], in experiment [8], in experiment [9], in experiment [10], in experiment [11] and in [12] was inactive. The result in experiment [13], in experiment [14], in [15], in [16] and in experiment [17] was inactive.
In the case of `COC(=O)C(F)(F)C(F)(F)OC(F)(C(F)(F)F)C(F)(F)OC(F)=C(F)F` (stereo not given), the result in experiment [1], in experiment [2], in experiment [4], in experiment [5], in experiment [6] and in experiment [7] was inactive. Further, the result in experiment [8], in experiment [9], in experiment [19], in [10], in [11] and in experiment [13] was inactive. For the same compound, the outcome in experiment [14], in experiment [15], in experiment [16] and in [17] was inactive. Also, the AC50 was 5.35 µM (active) and 2.92 µM (active) in [3]; 2.13 µM (active) and 2.85 µM (active) in experiment [12].
For the compound `CN(C)C(=O)Cl`, the result in experiment [1], in experiment [2], in [3], in [4], in experiment [5] and in experiment [6] was inactive. Besides, the outcome in experiment [7], in experiment [8], in [9], in [18], in [10] and in experiment [11] was inactive. The outcome in experiment [12], in [13], in experiment [14], in experiment [15], in [16] and in [17] was inactive.
